Most compounds without a hit are left out; they make up all but 9.4% or so of the library.
ELG1 genotoxic: induces genotoxicity in HEK293T cells with luciferase-tagged ELG1. HEK293T ELG1-luciferase reporter, luminescence, 16 h. Potency, µM (titrated, usually from 46 µM), for the others: at the highest dose activity change, positive = activation, usual class: activators. 330,000 tested, 1.3% active; also: % of control where 0% means no effect; nearly all actives have a fitted effect of over 60% in size
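Reporter readout depends on ELG1 protein level, which increases with genetic stress. After 16 hr compound exposure at 37 °C, luciferase activity was quantified using ONE-Glo.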
SMN2 splice enh: increases expression of the SMN2 splice variant | 210,000 tested, 2.8% active | AID 1458 | Potency, µM (highest dose often 46.1 µM), inactives show at the highest dose activity change, positive = activation, hits mostly activators | HEK293 SMN2-luciferase splicing reporter, luminescence, 30-36 h; also: % of control where 0% means no effect; nearly all actives have a fitted effect of over 55% in size
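qHTS luciferase splicing reporter: luminescence rises when SMN2 exon 7 is included in transfected HEK293 cells. Compound exposure lasted 30-36 h at 37C, with 4.5 mM final sodium butyrate as control, followed by a ONE-Glo read.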
FLuc counter: inhibits or activates purified firefly luciferase, miR-21 counter-screen. purified FLuc, Km substrates, luminescence inhibition. 360,000 tested, 6.9% active. AID 588342. Potency, µM (series often up to 57.5 µM), for the others: at the highest dose activity change, negative = inhibition, actives largely listed as inhibitors. P08659;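 also: plate controls were vehicle for no effect and reference inhibitor for full effect; nearly all actives have a fitted effect of over 55% in size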
Target sequence (P08659 whole entry, looked up): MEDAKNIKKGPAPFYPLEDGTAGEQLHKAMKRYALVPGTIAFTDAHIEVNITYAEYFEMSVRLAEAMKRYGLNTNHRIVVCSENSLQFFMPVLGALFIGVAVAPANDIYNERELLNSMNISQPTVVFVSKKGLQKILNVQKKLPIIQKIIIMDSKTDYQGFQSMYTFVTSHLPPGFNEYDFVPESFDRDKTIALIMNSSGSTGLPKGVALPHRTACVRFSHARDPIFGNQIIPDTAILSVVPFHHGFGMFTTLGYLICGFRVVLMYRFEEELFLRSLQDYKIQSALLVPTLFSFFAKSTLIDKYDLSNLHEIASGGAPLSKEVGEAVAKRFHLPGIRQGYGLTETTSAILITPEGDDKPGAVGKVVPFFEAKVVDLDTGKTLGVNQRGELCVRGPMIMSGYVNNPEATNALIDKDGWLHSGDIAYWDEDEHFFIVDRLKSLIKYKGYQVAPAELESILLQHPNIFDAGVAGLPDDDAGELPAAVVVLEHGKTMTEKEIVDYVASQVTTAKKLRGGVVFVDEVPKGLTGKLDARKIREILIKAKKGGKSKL
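Purified P. pyralis luciferase, 10 nM final, with Km-level 10 uM D-luciferin and 10 uM ATP in 50 mM Tris acetate pH 7.5, 10 mM Mg acetate, 0.01% Tween-20, 0.05% BSA; 6-point qHTS titration about 60 µM downward; luminescence read.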
Rab9 prom act: activators of Rab9 promoter | Huh7 Rab9 promoter-luciferase reporter, luminescence, 24 h | Potency, µM (series often up to 9.22 µM), for inactives: at the top dose activation, negative = inhibition, most hits filed as activators | 320,000 tested, 2.8% active | AID 485297; also: % of control where 0% means no effect; nearly all actives have a fitted effect of over 60% in size
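Luciferase signal after 10 min detection reagent at ambient indicates Rab9 promoter upregulation; stably transfected Huh7 cells were treated 24 h with compound in DMSO at 37 °C, 5% CO2.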
ELG1 DNA repair: blocks ELG1-dependent DNA repair in HEK293T cells; HEK293T ELG1-luciferase reporter, luminescence, 16 h; DNA damage induced by 5-fluorouridine; Potency, µM (doses to about 46.1 µM), for inactives: at the highest dose activity change, negative = inhibition, usual class: inhibitors; 330,000 tested, 2.3% active; also: % is scaled to controls: 0 for no effect and ±100 for the full control effect; nearly all actives have a fitted effect of over 55% in size
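In this reporter screen, reduction of luminescence relative to DMSO vehicle indicated activity. Compounds and 5-fluorouridine were added together to 2,000 cells per well, incubated for 16 hr at 37 °C, then developed with ONE-Glo.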
NPC1 promoter act: NPC1 promoter activation | Huh7 NPC1 promoter luciferase reporter, 24 h | Potency, µM (top dose mostly 9.22 µM), for the others: top-dose activation, usual class: activators | 320,000 tested, 2.4% active; also: % of control where 0% means no effect; nearly all actives have a fitted effect of over 60% in size
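Stable NPC1-promoter luciferase Huh7 line; cpd (DMSO) 24 h, 37 °C, 5% CO2; Amplite luciferase reagent 10 min RT; luminescence readout. qHTS format.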
* hit, by the source's call; ? = inconclusive; nt = not tested or not shown; [ ] = remark or other dose. Calls follow the shape of the dose curve; as a rule, active = well fitted curve in the direction sought with a large enough effect; inconclusive = small, poorly fitted or top-dose-only effect, or another doubt; inactive = no such curve, though single readings can be large; an effect the other way counts as inactive or inconclusive. Potency is read from the fitted curve at half-maximal effect.

SMILES | ELG1 genotoxic | SMN2 splice enh | FLuc counter | Rab9 prom act | ELG1 DNA repair | NPC1 promoter act
CC(=O)c1ccc2c(c1)C1C(Cl)C(Sc3ccccc3[N+](=O)[O-])CC1C(c1ccccc1[N+](=O)[O-])N2 (configuration not stated) | -2.6% | -17.7% | -4.0% | -3.8% | 4.11µM* | -1.4%
O=C(O)C(C(=O)O)P(=S)(S)c1ccccc1 (configuration not stated) | nt | 1.4%[9.22 µM] | nt | nt | nt | nt
CCOC(=O)C1CCCN(C(=O)c2ccc3oc(Cc4ccccc4)nc3c2)C1 (configuration not stated) | ? | nt | 12µM* | 4.47µM* | ? | 3.55µM*
C=CCNC(=S)Nc1ccc(OC(=O)Nc2ccc(Cl)c(Cl)c2)cc1 | -10.1% | nt | -17.0% | -3.3% | 4.7% | -7.1%
COc1ccc(C[C@@H](N)c2ccc(OC)cc2)cc1 | nt | -9.7%[9.22 µM] | nt | nt | nt | nt
O=C(Cl)/C=C/C(=O)Cl | nt | -8.9% | nt | nt | nt | nt
Cc1ccc(OC(=O)c2ccc(Br)o2)cc1 | 0.4% | -10.6% | 4.78µM* | -0.8% | ? | -6.2%
C[C@H]1CCC/C=C/C2C[C@H](O)CC2[C@H](O)/C=C/C(=O)O1 (some centres not stated) | -9.0% | -57.5% | -2.3% | -34.7% | ? | -37.6%
CC(C)(C)n1cccc1/C=C1\C(=O)NC(=O)N(c2ccccc2)C1=O | 1.5% | -22.1% | 23.9µM* | -2.2% | 5.6% | 1.7%
COc1cc(/C=C2\C(=O)NC(=O)N(c3ccccc3)C2=O)cc(OC)c1O | 3.1% | 30.1% | 21.3µM* | 1.0% | 6.6% | -2.7%
COc1c(C)cc(C(=O)C2CCCN(Cc3ccccn3)C2)cc1C (configuration not stated) | -5.7% | nt | 1.5% | -15.1% | ? | -3.1%
C[n+]1c(/C=C\c2ccc(O)c3ncccc23)[se]c2ccccc21 | nt | -24.9%[9.22 µM] | nt | nt | nt | nt
CN1CCN(Cc2nc3ccccc3c(=O)[nH]2)CC1 | -0.9% | 6.0% | -0.9% | -3.1% | -0.7% | 0.4%
O=C(Nc1ccc(Cl)c(Cl)c1)c1ccco1 | ? | nt | 21.3µM* | ? | ? | ?
COCCO[C@H]1CC[C@@]2(C)C(=CCC3C2CC[C@@]2(C)C3CC[C@]2(C)O)C1 (some centres not stated) | -4.7% | nt | nt | nt | 18.3µM* | nt
CC(C)(C)c1cc(C#N)cc(Br)c1OP(=O)(Oc1c(Br)cc(C#N)cc1C(C)(C)C)c1ccccc1 | nt | -5.5%[9.22 µM] | nt | nt | nt | nt
O=C1NC(=O)N(c2ccccc2)C(=O)/C1=C/c1ccc2c(c1)Cc1ccccc1-2 | 8.1% | 11.2% | 21.3µM* | 1.5% | 26.9% | -4.5%
CN(C)c1ccc(/C=C/C=C2/C(=O)NC(=O)N(c3ccccc3)C2=O)cc1 | -5.0% | nt | 4.26µM* | -3.0% | ? | 0.8%
CC(=O)c1ccc2c(c1)C1C(Cl)C(Sc3ccccc3[N+](=O)[O-])CC1C(c1ccccc1)N2 (configuration not stated) | 7.4% | 0.7% | -0.9% | -3.4% | ? | -1.0%
Cc1cc(C)cc(N2C(=O)NC(=O)/C(=C/c3cccn3-c3ccc(Cl)cc3)C2=O)c1 | -16.0% | 14.1% | -0.4% | 1.7% | ? | 6.6%
CC1CCC/C=C/C2CC(O)CC2C(O)/C=C/C(=O)O1 (configuration not stated) | -3.5% | -20.9% | -2.2% | -48.6% | 0.651µM* | -41.2%
COC(=O)[C@]1(C)CC[C@@]2(C)CC[C@@]3(C)C4=CC=C5C(=CC(=O)C(O)=C5C)[C@@]4(C)CC[C@@]3(C)C2C1 (some centres not stated) | nt | -114.6% | nt | nt | nt | nt
O=C(c1ccccc1F)N1CCN(Cc2nc3sc4c(c3c(=O)[nH]2)CCCC4)CC1 | 0.0% | nt | -0.7% | -0.9% | 16.4µM* | 2.8%
COc1cc(/C=C2\C(=O)NC(=O)N(c3ccccc3)C2=O)c([N+](=O)[O-])cc1OC | -1.5% | 0.3% | ? | -8.1% | 2.6% | 1.1%
[O-][Cl+2]([O-])O | nt | 4.6% | nt | nt | nt | nt
CC(C)(Cl)Cl | nt | 20.9% | nt | nt | nt | nt
O=C(O)C(Oc1nc(=S)[nH]c(=S)[nH]1)(c1ccc(Cl)cc1)c1ccc(Cl)cc1 | nt | 1.1%[9.22 µM] | nt | nt | nt | nt

Assay outcomes deposited in PubChem by National Center for Advancing Translational Sciences (NCATS).
